Reference: PubChem BioAssay (NCATS)
Inconclusive results are not listed. The source made the active and inactive calls. Unless noted, calls come from the whole dose curve; as a rule, active = well fitted curve in either direction with a large enough effect (not every such curve was filed as active); inconclusive = small, poorly fitted or top-dose-only effect, or another doubt; inactive = flat fitted curve, though single readings scatter.

Legend:
[1] = AP1 Signaling Pathway (AID 357); details: ME-180 AP-1-bla reporter, EGF-induced, beta-lactamase ratio, 5 h; at 17.2 µM (top of the series) unless noted;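 note: ME-180 reporter cells stimulated with EGF at its EC50 level; % is set by controls: 0 for no effect and ±100 for the full control effect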
How it was run: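 Cells are seeded overnight, exposed to compound titrations and an EC50 level of EGF for 5 hours at 37 °C, then loaded with CCF4 dye for 2.5 hours. Beta-lactamase activity under the AP-1 element is read as a blue/green ratio.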

[2] = biological target: Cytochrome P450 1A2 (Homo sapiens) (UniProt P05177); experiment: p450-cyp1a2 (AID 410; calls by dose curve; note: potency is the fitted concentration of half-maximal effect;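 for activity change, negative = inhibition: -100% = full effect of reference inhibitor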)
How it was run: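 20nM CYP1A2 with 100uM Luciferin-ME (at Km) in 100mM KPO4; compound preincubated 10 min, NADPH regeneration added, 60 min at room temperature. Luciferin quantified by luminescence after detection reagent; normalized to 57 uM furafylline.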

[3] = Stat Signaling Pathway (AID 446); details: ME-180 SIE beta-lactamase reporter, IL-6 stimulated, 5 h; at 17.2 µM (top of the series) unless noted;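 note: ME-180 cervical cancer cells given 40 pM IL-6 alongside compound; SIE-controlled beta-lactamase reporter measured as 460/530 nm FRET emission ratio; % is set by controls: 0 for no effect and ±100 for the full control effect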
How it was run: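 ME-180 cells carrying a SIE-driven beta-lactamase reporter are stimulated with 40 pM IL-6 for 5 h at 37C in the presence of compound. The 460/530 nm FRET substrate ratio is read after 2.5 h at RT. Data are normalised to 300 pM IL-6 and to 125 nM JAK inhibitor controls.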

[4] = biological target: Glucocorticoid receptor (Homo sapiens) (UniProt P04150); experiment: GR-GFP Redistribution (AID 450;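 active = compounds whose dose series gives a full or clear partial fitted curve of increased nuclear translocation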; note: potency is the fitted concentration of half-maximal effect)
[5] = biological target: Glucocorticoid receptor (Homo sapiens) (UniProt P04150); experiment: GR-EFC Redistribution (AID 451; calls by dose curve; note: potency is the fitted concentration of half-maximal effect); details: CHO-K1 GR-EFC translocation, beta-gal luminescence, 2 h
How it was run: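 CHO-K1 cells expressing nuclear EA and GR-ED fragments of b-gal; compounds titrated up to 46 uM final, 2 h at 37 C. GR nuclear translocation read as complemented b-gal luminescence after 1 h RT detection.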

[6] = biological target: Mitogen-activated protein kinase 10 (Mus musculus) (UniProt Q61831); experiment: JNK3 AlphaScreen Assay (AID 530);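 note: kinase came from lysate of stimulated human HepG2 cells; signal reports phosphorylation of biotinylated GST-cJun 1-79 at Ser73 with 10 µM ATP; % is set by controls: 0 for no effect and ±100 for the full control effect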
How it was run: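 Pre-activated (IL-1β/TNFα) JNK3 in HepG2 lysates phosphorylates biotin-GST-cJun(1-79), 10 uM ATP; anti-phospho-cJun(Ser73) AlphaScreen read at room temperature, pH 7.6 Tris buffer. Compounds pre-incubated 15 min as titrations.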

[7] = biological target: Cytochrome P450 2C9 (Homo sapiens) (UniProt P11712); experiment: qHTS Assay for Inhibitors and Substrates of Cytochrome P450 2C9 (AID 883; active = well fitted curve in the direction sought with a large enough effect; an effect the other way counts as inactive or inconclusive; note: % is set by controls: 0 for no effect and ±100 for the full control effect; nearly all actives have a fitted effect of over 60% in size)
How it was run: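 10nM CYP2C9 + 100uM Luciferin-H (=KM), 25mM KPO4; cpd 10 min 37C; NADPH regen, 60 min 37C; stop/detect with P450 Glo-Buffer 20 min; luminescence. Norm. to 57uM sulphaphenazole as full inhibition.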

[8] = biological target: Cytochrome P450 2D6 (Homo sapiens) (UniProt P10635); experiment: qHTS Assay for Inhibitors and Substrates of Cytochrome P450 2D6 (AID 891; active = well fitted curve in the direction sought with a large enough effect; an effect the other way counts as inactive or inconclusive; note: nearly all actives have a fitted effect of over 60% in size; note: potency is the fitted concentration of half-maximal effect)
How it was run: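 Human CYP2D6 (5 nM) with 30 uM Luciferin-ME EGE (at Km) in 100 mM KPO4, compound preincubated 10 min, then NADPH regeneration system for 60 min at room temperature. Luciferin read by luminescence; normalized to 1.43 uM quinidine.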

[9] = biological target: Cytochrome P450 2C19 (Homo sapiens) (UniProt P33261); experiment: qHTS Assay for Inhibitors and Substrates of Cytochrome P450 2C19 (AID 899; active = well fitted curve in the direction sought with a large enough effect; an effect the other way counts as inactive or inconclusive; note: % is set by controls: 0 for no effect and ±100 for the full control effect; nearly all actives have a fitted effect of over 60% in size)
How it was run: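 Luminescent read-out of luciferin formed from Luciferin-H EGE (10uM, equal to KM). Enzyme 5nM in 50mM KPO4; compound added, 10 min at 37C, then NADPH regenerating system for 60 min at 37C. Full inhibition defined by 57uM ketoconazole.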

[10] = biological target: 3',5'-cyclic-AMP phosphodiesterase 4B (Homo sapiens) (UniProt Q07343); experiment: qHTS Assay for Inhibitors of PDE-IV (AID 607; active = well fitted activation curve with a large enough effect in the main read-out, with a control signal flat, not every such curve was filed as active; note: % of control where 0% means no effect)
How it was run: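 HEK293 ACTOne cells with CNG channel (1000/well), endogenous PDE4; membrane potential dye, compounds up to 22.9 uM final. Fluorescence Ex 535/Em 590; RO 20-1724 (100 uM final) as reference.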

[11] = biological target: Cytochrome P450 3A4 (Homo sapiens) (UniProt P08684); experiment: qHTS Assay for Activators of Cytochrome P450 3A4 (AID 885; active = well fitted curve in the direction sought with a large enough effect; an effect the other way counts as inactive or inconclusive; note: nearly all actives have a fitted effect of over 65% in size)
How it was run: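 Human CYP3A4 (20 nM) with Luciferin-PPXE at 25 uM (its KM) in 200 mM KPO4; 10 min compound preincubation, then NADPH regeneration and 60 min reaction at RT. Luciferin read by luminescence; normalized to 57 uM ketoconazole full inhibition.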

[12] = biological target: Ubiquitin carboxyl-terminal hydrolase 1 (Homo sapiens) (UniProt O94782); experiment: Inhibitors of USP1/UAF1: Pilot qHTS (AID 504865; active = well fitted curve in the direction sought with a large enough effect; an effect the other way counts as inactive or inconclusive; note: potency is the fitted concentration of half-maximal effect; nearly all actives have a fitted effect of over 35% in size)
How it was run: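 Deubiquitinase activity followed as kinetic rhodamine fluorescence release from 150 nM Ub-Rho. 1 nM USP1/UAF1 with compound, after 15 min room-temperature preincubation, in HEPES pH 7.8 buffer containing TCEP, EDTA, BSA and Tween-20.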

[13] = NFAT Signaling Pathway (AID 444); details: Jurkat NFAT-bla M1, carbachol, beta-lactamase ratio, 5 h; at 17.2 µM (top of the series) unless noted;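 note: carbachol stimulus at about its EC50 of 1 µM final; % is set by controls: 0 for no effect and ±100 for the full control effect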
How it was run: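 Jurkat cells with NFAT-driven β-lactamase reporter and co-expressed M1 receptor, stimulated with carbachol (final 1 uM, ~EC50), compound titration, 5 h at 37 °C. CCF4 loaded 1 h at RT; 460/530 nm ratio gave %activity and AC50.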

Sequence of Glucocorticoid receptor (Homo sapiens) (P04150 whole entry, looked up, the tested form may be a part): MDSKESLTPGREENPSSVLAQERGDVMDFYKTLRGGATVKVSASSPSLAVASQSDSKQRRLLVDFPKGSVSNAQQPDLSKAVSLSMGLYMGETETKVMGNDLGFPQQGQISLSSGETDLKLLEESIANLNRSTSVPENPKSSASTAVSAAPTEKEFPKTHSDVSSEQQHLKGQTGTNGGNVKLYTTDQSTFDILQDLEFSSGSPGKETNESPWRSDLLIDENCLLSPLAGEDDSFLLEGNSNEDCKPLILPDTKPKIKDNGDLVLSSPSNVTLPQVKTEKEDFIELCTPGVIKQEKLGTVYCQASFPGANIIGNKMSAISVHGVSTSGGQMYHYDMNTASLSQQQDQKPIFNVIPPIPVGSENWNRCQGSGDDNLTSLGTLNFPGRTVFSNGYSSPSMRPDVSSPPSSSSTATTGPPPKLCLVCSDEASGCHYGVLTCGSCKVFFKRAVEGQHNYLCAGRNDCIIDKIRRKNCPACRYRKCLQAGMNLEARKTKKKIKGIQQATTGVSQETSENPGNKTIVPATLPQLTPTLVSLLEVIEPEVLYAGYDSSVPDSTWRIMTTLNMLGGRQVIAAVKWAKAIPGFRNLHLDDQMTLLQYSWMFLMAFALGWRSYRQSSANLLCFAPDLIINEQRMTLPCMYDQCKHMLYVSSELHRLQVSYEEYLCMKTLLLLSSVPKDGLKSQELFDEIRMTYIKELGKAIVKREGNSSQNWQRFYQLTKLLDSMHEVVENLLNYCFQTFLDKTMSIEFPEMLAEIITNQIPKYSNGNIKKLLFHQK
Sequence of Cytochrome P450 1A2 (Homo sapiens) (P05177 whole entry, looked up): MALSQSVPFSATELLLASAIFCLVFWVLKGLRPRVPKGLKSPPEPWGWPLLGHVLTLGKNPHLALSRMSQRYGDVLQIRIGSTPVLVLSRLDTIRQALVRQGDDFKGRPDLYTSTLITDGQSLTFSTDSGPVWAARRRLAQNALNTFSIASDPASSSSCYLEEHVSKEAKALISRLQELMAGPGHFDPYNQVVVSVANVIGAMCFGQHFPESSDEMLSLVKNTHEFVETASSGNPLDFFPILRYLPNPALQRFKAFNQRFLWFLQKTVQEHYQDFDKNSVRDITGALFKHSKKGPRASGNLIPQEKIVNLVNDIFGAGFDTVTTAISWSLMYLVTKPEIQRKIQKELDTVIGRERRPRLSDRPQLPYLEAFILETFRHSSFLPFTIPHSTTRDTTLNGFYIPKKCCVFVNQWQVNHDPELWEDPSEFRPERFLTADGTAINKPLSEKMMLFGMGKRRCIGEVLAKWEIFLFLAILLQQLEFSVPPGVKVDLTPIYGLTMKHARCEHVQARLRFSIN
Sequence of Cytochrome P450 2D6 (Homo sapiens) (P10635 whole entry, looked up): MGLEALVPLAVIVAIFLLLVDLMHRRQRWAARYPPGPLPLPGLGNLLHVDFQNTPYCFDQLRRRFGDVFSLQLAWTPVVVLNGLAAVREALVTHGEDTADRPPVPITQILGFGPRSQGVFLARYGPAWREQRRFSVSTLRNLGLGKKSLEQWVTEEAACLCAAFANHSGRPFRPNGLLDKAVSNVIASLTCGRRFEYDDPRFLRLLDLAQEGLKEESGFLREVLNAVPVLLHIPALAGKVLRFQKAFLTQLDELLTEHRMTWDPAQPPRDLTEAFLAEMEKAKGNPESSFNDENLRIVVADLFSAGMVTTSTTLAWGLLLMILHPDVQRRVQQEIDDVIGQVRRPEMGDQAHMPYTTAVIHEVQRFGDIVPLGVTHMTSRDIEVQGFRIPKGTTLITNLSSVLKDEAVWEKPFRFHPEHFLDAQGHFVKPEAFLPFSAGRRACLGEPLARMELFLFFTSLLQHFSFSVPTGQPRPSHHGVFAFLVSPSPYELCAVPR
Sequence of Ubiquitin carboxyl-terminal hydrolase 1 (Homo sapiens) (O94782 whole entry, looked up): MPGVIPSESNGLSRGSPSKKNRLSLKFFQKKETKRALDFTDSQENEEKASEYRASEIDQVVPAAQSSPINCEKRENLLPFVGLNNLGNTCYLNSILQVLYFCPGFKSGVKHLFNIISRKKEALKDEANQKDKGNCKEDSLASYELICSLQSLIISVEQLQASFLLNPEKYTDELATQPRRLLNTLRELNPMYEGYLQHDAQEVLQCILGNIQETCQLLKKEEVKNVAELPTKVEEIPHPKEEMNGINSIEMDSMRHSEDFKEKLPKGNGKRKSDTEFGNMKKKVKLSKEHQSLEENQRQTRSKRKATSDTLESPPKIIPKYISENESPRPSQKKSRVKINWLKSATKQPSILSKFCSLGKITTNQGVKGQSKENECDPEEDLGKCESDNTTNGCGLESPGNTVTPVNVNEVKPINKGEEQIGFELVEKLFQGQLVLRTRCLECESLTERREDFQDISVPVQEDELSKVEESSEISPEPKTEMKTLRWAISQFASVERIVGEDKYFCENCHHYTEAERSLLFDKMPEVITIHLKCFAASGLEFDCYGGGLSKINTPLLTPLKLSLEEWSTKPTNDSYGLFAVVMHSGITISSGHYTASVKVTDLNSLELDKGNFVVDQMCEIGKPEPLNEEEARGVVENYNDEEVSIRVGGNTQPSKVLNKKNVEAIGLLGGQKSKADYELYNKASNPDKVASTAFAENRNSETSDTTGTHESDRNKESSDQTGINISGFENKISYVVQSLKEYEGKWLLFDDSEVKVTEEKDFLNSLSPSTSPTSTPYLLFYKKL
Sequence of 3',5'-cyclic-AMP phosphodiesterase 4B (Homo sapiens) (Q07343 whole entry, looked up): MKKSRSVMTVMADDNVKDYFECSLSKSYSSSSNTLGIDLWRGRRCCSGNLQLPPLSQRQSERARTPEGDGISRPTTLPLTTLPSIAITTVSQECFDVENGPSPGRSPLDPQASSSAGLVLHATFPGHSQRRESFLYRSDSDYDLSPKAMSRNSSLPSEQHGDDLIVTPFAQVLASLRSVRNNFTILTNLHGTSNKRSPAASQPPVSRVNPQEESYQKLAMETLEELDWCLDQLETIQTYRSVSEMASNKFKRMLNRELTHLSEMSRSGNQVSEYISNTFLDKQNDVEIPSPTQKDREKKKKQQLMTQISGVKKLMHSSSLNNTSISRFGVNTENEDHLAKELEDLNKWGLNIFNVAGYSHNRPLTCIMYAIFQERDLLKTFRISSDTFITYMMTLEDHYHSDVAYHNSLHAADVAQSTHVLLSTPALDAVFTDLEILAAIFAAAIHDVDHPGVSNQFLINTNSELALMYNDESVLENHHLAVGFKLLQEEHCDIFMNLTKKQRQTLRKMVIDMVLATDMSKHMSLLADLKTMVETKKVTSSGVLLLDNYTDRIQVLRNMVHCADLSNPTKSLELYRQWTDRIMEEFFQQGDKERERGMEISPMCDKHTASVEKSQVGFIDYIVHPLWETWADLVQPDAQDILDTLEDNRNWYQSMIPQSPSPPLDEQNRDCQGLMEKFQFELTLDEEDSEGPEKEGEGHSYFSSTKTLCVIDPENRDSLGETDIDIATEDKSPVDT
Sequence of Cytochrome P450 2C19 (Homo sapiens) (P33261 whole entry, looked up): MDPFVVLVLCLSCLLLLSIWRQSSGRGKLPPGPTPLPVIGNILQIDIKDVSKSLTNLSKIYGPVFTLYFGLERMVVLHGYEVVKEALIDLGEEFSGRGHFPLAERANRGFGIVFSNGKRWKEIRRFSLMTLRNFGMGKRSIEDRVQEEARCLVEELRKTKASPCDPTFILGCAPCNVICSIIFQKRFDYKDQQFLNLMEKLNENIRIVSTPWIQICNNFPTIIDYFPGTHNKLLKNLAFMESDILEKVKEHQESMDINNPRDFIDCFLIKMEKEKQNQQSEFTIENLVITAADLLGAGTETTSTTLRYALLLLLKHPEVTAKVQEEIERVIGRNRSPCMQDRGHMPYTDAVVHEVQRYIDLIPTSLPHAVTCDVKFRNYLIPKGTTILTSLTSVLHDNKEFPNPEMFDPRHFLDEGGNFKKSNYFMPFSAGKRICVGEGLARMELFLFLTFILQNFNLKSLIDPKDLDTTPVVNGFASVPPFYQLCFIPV
Sequence of Cytochrome P450 2C9 (Homo sapiens) (P11712 whole entry, looked up): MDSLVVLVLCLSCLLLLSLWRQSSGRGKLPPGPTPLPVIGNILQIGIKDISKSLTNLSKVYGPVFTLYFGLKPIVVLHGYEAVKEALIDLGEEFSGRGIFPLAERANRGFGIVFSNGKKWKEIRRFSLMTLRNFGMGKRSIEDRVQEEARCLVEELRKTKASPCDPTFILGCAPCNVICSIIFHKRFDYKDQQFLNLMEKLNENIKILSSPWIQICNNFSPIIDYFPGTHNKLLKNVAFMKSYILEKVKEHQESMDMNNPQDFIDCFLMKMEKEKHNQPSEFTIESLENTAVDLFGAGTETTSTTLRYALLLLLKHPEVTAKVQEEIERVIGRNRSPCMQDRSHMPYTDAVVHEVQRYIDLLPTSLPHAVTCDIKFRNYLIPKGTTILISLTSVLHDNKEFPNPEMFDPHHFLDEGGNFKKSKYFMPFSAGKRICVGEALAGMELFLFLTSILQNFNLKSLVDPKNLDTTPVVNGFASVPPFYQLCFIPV
Sequence of Cytochrome P450 3A4 (Homo sapiens) (P08684 whole entry, looked up): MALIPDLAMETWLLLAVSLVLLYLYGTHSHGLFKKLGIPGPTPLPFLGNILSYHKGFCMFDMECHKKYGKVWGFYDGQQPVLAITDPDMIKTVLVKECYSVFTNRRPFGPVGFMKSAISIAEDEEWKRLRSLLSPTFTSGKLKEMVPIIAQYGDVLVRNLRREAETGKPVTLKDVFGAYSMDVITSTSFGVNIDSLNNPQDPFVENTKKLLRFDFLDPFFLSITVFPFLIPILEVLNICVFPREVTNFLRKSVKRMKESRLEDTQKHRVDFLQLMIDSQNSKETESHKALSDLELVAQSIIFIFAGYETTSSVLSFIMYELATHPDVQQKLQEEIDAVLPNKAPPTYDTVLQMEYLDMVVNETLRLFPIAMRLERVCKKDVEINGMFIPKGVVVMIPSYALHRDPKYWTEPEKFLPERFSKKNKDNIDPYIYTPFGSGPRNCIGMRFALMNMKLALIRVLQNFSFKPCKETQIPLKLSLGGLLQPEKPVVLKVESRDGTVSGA

CCN1CCC[C@@H]1CNC(=O)c1c(OC)ccc(I)c1O
inactive: activity change, negative = inhibition [1] -2.43% [at 38 µM] | activity, negative = inhibition [3] -4.45% [at 38 µM] | Potency [4] > 46 µM | Potency [5] > 46 µM | Potency [6] | Potency [7] | Potency [9]
active: Potency [2] 15.8 µM | Potency [8] 0.199 µM

COc1cccc2c1C(=O)c1c(O)c3c(c(O)c1C2=O)C[C@](O)(C(C)=O)C[C@H]3O[C@@H]1C[C@H](N)[C@H](O)[C@H](C)O1
active: activity change, negative = inhibition [1] -116% | Potency [12] 31.6 µM
inactive: Potency [2] | Potency [4] > 20.6 µM | Potency [5] > 20.6 µM | Potency [10] | Potency [11] | Potency [8]

CC1(C)NC(=O)N(CC(O)Cn2nnc3ccccc32)C1=O (stereo unspecified)
inactive: activity change, negative = inhibition [1] 5.85% | activity change, negative = inhibition [13] 8.84% | activity, negative = inhibition [3] 6.79% | Potency [4] > 20.6 µM

Cc1ccc(C(C)C)c(OCCNc2nc3c(c(=O)n(C)c(=O)n3C)n2C)c1
inactive: activity change, negative = inhibition [1] -0.712% | activity change, negative = inhibition [13] 13.4% | activity, negative = inhibition [3] -22.6% | Potency [4] > 20.6 µM

O=C(c1cccc2ccccc12)N1CCC(N2CCN(c3ccccc3)CC2)CC1
inactive: activity change, negative = inhibition [1] -7.39% | activity change, negative = inhibition [13] -0.0782% | activity, negative = inhibition [3] -1.11% | Potency [4] > 20.6 µM

N#CCc1nc2c3c4c(sc3ncn2n1)CCCC4
inactive: activity change, negative = inhibition [1] -0.68% | activity change, negative = inhibition [13] -9.45% | activity, negative = inhibition [3] 5.72% | Potency [4] > 20.6 µM

COc1ccccc1-c1nnc2sc(COc3ccccc3)nn12
inactive: activity change, negative = inhibition [1] -9.17% | activity change, negative = inhibition [13] 13.4% | activity, negative = inhibition [3] -10.5% | Potency [4] > 20.6 µM

CC(=O)C1=C(O)C(=O)N(c2cccc(C(=O)O)c2)C1c1ccc(F)cc1 (stereo unspecified)
inactive: activity change, negative = inhibition [1] 15.1% | activity change, negative = inhibition [13] 2.04% | activity, negative = inhibition [3] 4.06% | Potency [4] > 20.6 µM

CCC(c1c(C)n(C)n(-c2ccccc2)c1=O)c1c(C)n(C)n(-c2ccccc2)c1=O
inactive: activity change, negative = inhibition [1] 6.29% | activity change, negative = inhibition [13] 9.43% | activity, negative = inhibition [3] 10.1% | Potency [4] > 20.6 µM

CN=c1sc2ccccc2n1CC(O)COCc1ccco1 (stereo unspecified)
inactive: activity change, negative = inhibition [1] -8.62% | activity change, negative = inhibition [13] 1.06% | activity, negative = inhibition [3] -2.56% | Potency [4] > 20.6 µM

CSc1nc2sc3c(c2c(=O)[nH]1)CCC(C)C3 (stereo unspecified)
inactive: activity change, negative = inhibition [1] 7% | activity change, negative = inhibition [13] -2.6% | activity, negative = inhibition [3] 8.48% | Potency [4] > 20.6 µM

O=c1oc2c(CN3CCCCC3)c(O)ccc2c2c1CCCCC2
inactive: activity change, negative = inhibition [1] 2.02% | activity change, negative = inhibition [13] -25.5% | activity, negative = inhibition [3] 9.48% | Potency [4] > 20.6 µM

COCc1[nH]nc2c1C(c1cccc(OC)c1)C(C#N)=C(N)O2 (stereo unspecified)
inactive: activity change, negative = inhibition [1] -19.1% | activity change, negative = inhibition [13] -19.7% | activity, negative = inhibition [3] -11% | Potency [4] > 20.6 µM
